# Measurements as given in PubChem BioAssay (NCI).
# About 83,000 compounds went through this panel and 20% of them were active in at least one assay; those are over-represented in the sample as a whole.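 The endpoint reported here, percent growth, reads 100 for growth as untreated, 0 for no net growth and -100 for all cells dead.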 Values without a mark were called inactive. Activity calls are given as the source filed them. Rule for the calls: active = growth percent below 10; inactive = the rest.
# Tests used:
# Test in all cases: NCI-60 one-dose screen, 48 h (100 = growth as untreated, 0 = no growth, -100 = all killed)
# Conditions in all cases: 10 µM unless noted
# NCI-H23 lung = system: NCI-H23 lung
# NCI-H226 lung = system: NCI-H226 lung
# NCI-H322M lung = system: NCI-H322M lung
# HOP-62 NSCLC = system: HOP-62 NSCLC
# NCI-H460 lung = system: NCI-H460 lung
# HOP-92 NSCLC = system: HOP-92 NSCLC
# NCI-H522 lung = system: NCI-H522 lung
# A549/ATCC NSCLC = system: A549/ATCC NSCLC
# 786-0 renal = system: 786-0 renal
# COLO 205 colon = system: COLO 205 colon
# DU-145 prostate = system: DU-145 prostate
# K-562 leukemia = system: K-562 leukemia
# MALME-3M melanoma = system: MALME-3M melanoma
# MDA-MB-231 breast = system: MDA-MB-231 breast
# RXF 393 renal = system: RXF 393 renal
# SF-268 CNS = system: SF-268 CNS
# SF-295 CNS = system: SF-295 CNS
# SF-539 CNS = system: SF-539 CNS
# UACC-257 melanoma = system: UACC-257 melanoma
# M14 melanoma = system: M14 melanoma
Compound,growth (NCI-H23 lung),growth (NCI-H226 lung),growth (NCI-H322M lung),growth (HOP-62 NSCLC),growth (NCI-H460 lung),growth (HOP-92 NSCLC),growth (NCI-H522 lung),growth (A549/ATCC NSCLC),growth (786-0 renal),growth (COLO 205 colon),growth (DU-145 prostate),growth (K-562 leukemia),growth (MALME-3M melanoma),growth (MDA-MB-231 breast),growth (RXF 393 renal),growth (SF-268 CNS),growth (SF-295 CNS),growth (SF-539 CNS),growth (UACC-257 melanoma),growth (M14 melanoma)
CCn1cc(-c2ccnc(NCCNS(=O)(=O)c3ccc(Br)cc3)c2)c(-c2cccc(OC)c2)n1,-96.1% (active),72.9%,85.3%,81.4%,78.4%,51.1%,56.7%,62.4%,71.3%,93.5%,84.7%,42.1%,70.9%,80.8%,99.8%,71.5%,95.4%,78.3%,89.8%,83.3%
O=C(C[n+]1ccn(CC(OCc2ccc(Cl)cc2Cl)c2ccc(Cl)cc2Cl)c1)c1ccc(F)cc1 (centres undefined),-87.8% (active),-76.4% (active),-89.3% (active),-91.3% (active),-86.1% (active),-87.5% (active),-82.2% (active),29.9%,-94.3% (active),-84.8% (active),-93.1% (active),-17.2% (active),-84.8% (active),-96.7% (active),-94.2% (active),-93.3% (active),-90.2% (active),-91.9% (active),-89.6% (active),-97.3% (active)
CCNc1cc2c(cc1Br)-c1ccccc1C2=O,86%,92.3%,87.9%,92.3%,96.8%,84.9%,93.6%,96.3%,109%,111%,97.7%,102%,92.8%,73.2%,105%,90%,106%,103%,93.4%,107%
COc1cc(NCc2cn(-c3ccc(C(=O)O)cc3)nc2-c2ccc(C(=O)O)cc2)cc(OC)c1OC,107%,99.3%,93.9%,98.6%,99.9%,68.1%,101%,102%,90.8%,108%,93.8%,107%,80.8%,76.4%,105%,95.6%,102%,90.2%,99.7%,96.5%
CCOc1cccc2c(NC(C)CCCN(CC)CC)c(C)cnc12 (centres undefined),110%,103%,91.8%,98.9%,110%,97%,94.7%,91.4%,103%,77.1%,110%,101%,116%,78.7%,102%,87.6%,109%,102%,108%,
COc1ccc2c(c1)c(-c1noc(C(=O)c3cn(C)c4ncc(Br)cc34)n1)cn2C,30.1%,26.6%,92.9%,53.1%,76.7%,7.92% (active),67.9%,28.1%,59%,68.4%,50.4%,71%,28.1%,25.4%,27.9%,62.8%,89%,25.7%,92.8%,91.3%
CCOC(=O)c1nn(C2CCCCO2)c2ccc(NC(=O)Cn3nnc4ccccc43)cc12 (centres undefined),102%,109%,96.9%,98.8%,100%,111%,102%,102%,90.9%,120%,104%,91.3%,105%,96.4%,125%,101%,99.3%,100%,100%,102%
CCN(CC)CCCOc1ccc2c(c1)O/C(=C\c1cccc(OC)c1)C2=O,83.9%,87.8%,89.8%,104%,87.2%,84.3%,98.8%,93.5%,93.8%,94.7%,86.8%,21.5%,90.5%,87.1%,85.6%,86.1%,93.4%,86.7%,100%,92.6%
